This passage reports Potency results from PubChem BioAssay (Tox21).

Assay [1] can be described thus: Nuclear factor erythroid 2-related factor 2/antioxidant responsive element (Nrf2/ARE) small molecule agonists: qHTS cell viability counter screen in human keratinocytes (AID 1919968; active means well fitted curve in the direction sought with a large enough effect in the repeat runs; an effect the other way counts as inactive or inconclusive; further: nearly all actives have a fitted effect of over 55% in size). The essentials: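 Seed 1,500 KeratinoSens cells per well, then incubate 5 h at 37 C/5% CO2. Add compounds in DMSO and incubate 23 h. Add CellTiter-Fluor, wait 1 h and read fluorescence.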
(In general: qHTS replaces the single test concentration by a dilution series.)

The nature of assay [2]: Nuclear factor erythroid 2-related factor 2/antioxidant responsive element (Nrf2/ARE) small molecule agonists: luciferase reporter gene qHTS assay in human keratinocytes (AID 1919969; further: nearly all actives have a fitted effect of over 35% in size). (A reporter such as luciferase makes a cellular process visible.)
In assay [3] the target is Gonadotropin-releasing hormone receptor (Homo sapiens) (UniProt P30968). Briefly: Human gonadotropin-releasing hormone receptor (GnRHR) small molecule agonists, calcium flux assay in GnRHR-HEK293 cells (AID 1920063). Further: nearly all actives have a fitted effect of over 35% in size. The essentials: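 Cells: HEK293 stably expressing human GnRHR. Steps: overnight (18 h) culture, 1 h calcium dye loading at 37 C, compound addition, kinetic fluorescence read at 480/540 nm. Each compound tested at 15 concentrations in triplicate.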
Sequence of Gonadotropin-releasing hormone receptor (Homo sapiens) (P30968 whole entry, looked up): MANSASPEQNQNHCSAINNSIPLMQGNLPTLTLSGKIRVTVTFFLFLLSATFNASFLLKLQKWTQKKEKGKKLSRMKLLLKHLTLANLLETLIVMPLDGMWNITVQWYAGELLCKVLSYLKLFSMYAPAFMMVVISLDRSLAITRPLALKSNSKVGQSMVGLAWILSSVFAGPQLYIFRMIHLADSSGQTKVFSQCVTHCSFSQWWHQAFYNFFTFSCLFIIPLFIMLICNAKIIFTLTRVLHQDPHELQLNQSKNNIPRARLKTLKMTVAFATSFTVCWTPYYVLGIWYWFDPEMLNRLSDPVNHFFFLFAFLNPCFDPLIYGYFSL
In general terms: Calcium flux is commonly read through the fluorescence of an indicator in the cells.

Assay [4] concerns the target KiSS-1 receptor (Homo sapiens) (UniProt Q969F8). As to the kind of experiment: Human kisspeptin (KISS1R) small molecule agonists, calcium flux assay in KISS1R-HEK293 cells (AID 1920064; active means well fitted curve in the direction sought with a large enough effect in the repeat runs; an effect the other way counts as inactive or inconclusive). The essentials:
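Cells plated and incubated 18 h; dye added, 1 h at 37 C; compounds in DMSO pinned in; signal read at 480/540 nm every second for 3 min. Each compound tested at 15 concentrations in triplicate.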

Assay [5] is described as follows: G protein-coupled receptor (GPCR) small molecule agonists, calcium flux assay: HEK293 wild type cell line counter screen (AID 1920065). The essentials:
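Counter-screen of the Tox21 10K library for non-specific calcium release: dye-loaded cells received compounds in DMSO and were monitored by kinetic fluorescence (480/540 nm, 3 min). Fifteen concentrations, run in triplicate.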

A short description of assay [6]: p53 small molecule agonists, cell-based qHTS assay with human liver microsomes (AID 1963577).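 Further: p53 response element beta-lactamase reporter cells with liver microsomes plus NADPH.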 The method, boiled down:
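p53RE-bla cells; 5 h settle, 37 C/5% CO2; cpd + HLM 0.5 mg/mL + NADPH 0.5 mg/mL (final); 16 h 37 C; LiveBLAzer 2 h RT dark; fluorescence readout.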

The nature of assay [7]: p53 small molecule agonists, cell-based qHTS assay with rat liver microsomes (AID 1963578). The essentials: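 Rat liver microsome activation: microsomes 0.5 mg/mL, NADPH 0.5 mg/mL final; p53RE-bla cells, 16 h 37 C; LiveBLAzer readout, 2 h RT dark.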
A short description of assay [8]: p53 small molecule agonists, cell-based qHTS assay with human liver microsomes: qHTS cell viability counter screen (AID 1963579). Further: nearly all actives have a fitted effect of over 45% in size. The essentials: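 Luminescent CellTiter-Glo read-out, 30 min at room temperature, gauged cytotoxicity in p53RE-bla cells exposed 16 h at 37 C to DMSO-dissolved compounds with metabolic activation by human liver microsomes and NADPH, each 0.5 mg/mL final.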

The nature of assay [9]: p53 small molecule agonists, cell-based qHTS assay with rat liver microsomes: qHTS cell viability counter screen (AID 1963580). Further: nearly all actives have a fitted effect of over 45% in size. The method, boiled down:
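p53RE-bla HCT-116 cells were exposed 16 h at 37 C to compounds with rat liver microsomes (0.5 mg/mL) and NADPH (0.5 mg/mL). Viability was measured in the same wells as ATP content by CellTiter-Glo luminescence.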

A short description of assay [10]: p53 small molecule agonists, cell-based qHTS assay: qHTS cell viability counter screen (AID 1963581). Further: nearly all actives have a fitted effect of over 45% in size. The essentials: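 Cells: HCT-116 with p53 response element-driven beta-lactamase. Treatment: 16 h, 37 C, compounds in DMSO. Read: CellTiter-Glo luminescence after 30 min RT.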
Assay [11] in a line: p53 small molecule agonists, cell-based qHTS assay (AID 1963582; active means well fitted activation curve with a large enough effect in the signal ratio in the repeat runs, not every such curve was filed as active; the % refers to the signal ratio). The method, boiled down:
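Quantitative HTS in p53RE-bla cells: after a 5 h settling period, compounds delivered in DMSO were left on cells for 16 h at 37 C, and reporter induction was measured as fluorescence following 2 h substrate loading.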

The target in assay [12] is 5-hydroxytryptamine receptor 2A (Homo sapiens) (UniProt P28223). Briefly: 5-hydroxytryptamine receptor 2A (HTR2A) small molecule antagonists, cell-based qHTS assay (AID 1963586). Further: nearly all actives have a fitted effect of over 45% in size. The essentials:
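Antagonist-mode intracellular calcium assay: DOI (4 nM) added after 5 min compound pre-incubation at room temperature to dye-loaded HTR2A-CHO cells. Fluorescence followed for 3 min, sampled every second.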

Assay [13] shares this target. As to the kind of experiment: 5-hydroxytryptamine receptor 2A (HTR2A) small molecule agonists, cell-based qHTS assay (AID 1963587). Further: nearly all actives have a fitted effect of over 30% in size. The essentials:
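CHO cells stably expressing human HTR2A, plated 18 h, loaded with calcium dye 1 h at 37 C. Agonist mode: compounds added and intracellular calcium fluorescence recorded kinetically for 2 min at 1 sec intervals.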

Assay [14] has as its target Muscarinic acetylcholine receptor M1 (Homo sapiens) (UniProt P11229). Briefly: Cholinergic receptor muscarinic 1 (CHRM1) small molecule antagonists, cell-based qHTS assay (AID 1963588). Further: nearly all actives have a fitted effect of over 40% in size. Further: potency means the concentration at half of the fitted maximal effect. The essentials: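 CHRM1-CHO calcium-flux assay, antagonist mode. Cells were seeded 18 h, dye-loaded 1 h at 37 C and given compound for 5 min at RT, then acetylcholine was added at 50nM. FDSS fluorescence was read 3 min; 15 concentrations, three runs.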

Assay [15] has the same target. Briefly: Cholinergic receptor muscarinic 1 (CHRM1) small molecule agonists, cell-based qHTS assay (AID 1963589). Further: nearly all actives have a fitted effect of over 35% in size. The method, boiled down: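 Agonist-mode qHTS in CHO cells stably carrying human muscarinic M1. Intracellular calcium is tracked by fluorescence every second after compound transfer; each compound runs at 15 concentrations in three independent runs.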
A short description of assay [16]: cAMP Responsive Elements (CRE) small molecule agonists, cell-based qHTS assay (AID 1963590). The essentials:
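Agonist mode qHTS in CRE-bla HEK 293T cells: compounds dosed from DMSO for 3 h at 37 C/5% CO2, followed by LiveBLAzer B/G FRET substrate for 2 h at room temperature.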

The nature of assay [17]: cAMP Responsive Elements (CRE) small molecule antagonists, cell-based qHTS assay (AID 1963591; active means well fitted inhibition curve with a large enough effect in the signal ratio in the repeat runs, not every such curve was filed as active; the % refers to the signal ratio). The essentials: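 Antagonist mode: test compounds are co-incubated with the adenylyl cyclase activator NKH477 (0.25 uM final) on CRE-bla HEK293T cells for 3 h at 37 °C, followed by LiveBLAzer substrate loading.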
The target of assay [18] is Beta-2 adrenergic receptor (Homo sapiens) (UniProt P07550). As to the kind of experiment: Adrenergic beta2 receptor (ADRB2) small molecule antagonists, cell-based qHTS assay (AID 1963592). Further: series mostly up to about 92 µM; nearly all actives have a fitted effect of over 50% in size. The essentials:
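Cells (CHO, stable ADRB2 overexpression) incubated 18-20hr at 37C; compounds added from DMSO; agonist mix (1nM isoproterenol, 100uM IBMX, 25uM Ro-20-1724) added; 0.5hr RT; d2-cAMP and anti-cAMP-cryptate added; 1hr RT; 665/615 nm read.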

Assay [19] has as its target D(2) dopamine receptor (Homo sapiens) (UniProt P14416). As to the kind of experiment: Dopamine D2 receptor (DRD2) small molecule agonists, cell-based qHTS assay (AID 1963594). Further: nearly all actives have a fitted effect of over 35% in size. The essentials:
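HEK293 cells stably expressing human DRD2, pre-treated with PDE inhibitor Ro20-1724 (0.1 mM final) and compound 10 min at room temperature, then stimulated with NKH477 (200nM […]) for 30 min. cAMP read by HTRF (665/620 nm).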

For assay [20] the target is unchanged. As to the kind of experiment: Dopamine D2 receptor (DRD2) small molecule antagonists, cell-based qHTS assay (AID 1963595; active means well fitted inhibition curve with a large enough effect in the signal ratio in the repeat runs, with a control signal flat; the % refers to the signal ratio). The method, boiled down:
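HEK293 cells stably expressing DRD2 were preincubated with 0.1 mM Ro20-1724, then with compound for 10 min at room temperature. Cells were stimulated with 200 nM NKH477 plus 12 nM quinpirole for 30 min, and cAMP was read by HTRF.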

Records with an inconclusive call do not appear. Activity calls are given as the source filed them. Unless noted, the call rests on the fitted dose curve.

Sequence of 5-hydroxytryptamine receptor 2A (Homo sapiens) (P28223 whole entry, looked up): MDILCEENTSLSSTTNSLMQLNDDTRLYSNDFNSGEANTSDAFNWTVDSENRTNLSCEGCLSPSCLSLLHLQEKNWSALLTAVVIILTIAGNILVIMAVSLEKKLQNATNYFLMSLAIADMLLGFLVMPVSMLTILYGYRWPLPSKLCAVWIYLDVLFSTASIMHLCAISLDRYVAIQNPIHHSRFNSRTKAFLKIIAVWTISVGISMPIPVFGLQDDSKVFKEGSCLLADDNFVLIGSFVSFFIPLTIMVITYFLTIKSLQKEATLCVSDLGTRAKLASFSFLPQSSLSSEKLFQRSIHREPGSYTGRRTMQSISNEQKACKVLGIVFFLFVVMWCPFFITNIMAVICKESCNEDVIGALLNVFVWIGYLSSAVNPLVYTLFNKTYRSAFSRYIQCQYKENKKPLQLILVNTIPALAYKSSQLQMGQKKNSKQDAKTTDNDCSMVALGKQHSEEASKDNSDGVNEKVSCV
Sequence of Beta-2 adrenergic receptor (Homo sapiens) (P07550 whole entry, looked up): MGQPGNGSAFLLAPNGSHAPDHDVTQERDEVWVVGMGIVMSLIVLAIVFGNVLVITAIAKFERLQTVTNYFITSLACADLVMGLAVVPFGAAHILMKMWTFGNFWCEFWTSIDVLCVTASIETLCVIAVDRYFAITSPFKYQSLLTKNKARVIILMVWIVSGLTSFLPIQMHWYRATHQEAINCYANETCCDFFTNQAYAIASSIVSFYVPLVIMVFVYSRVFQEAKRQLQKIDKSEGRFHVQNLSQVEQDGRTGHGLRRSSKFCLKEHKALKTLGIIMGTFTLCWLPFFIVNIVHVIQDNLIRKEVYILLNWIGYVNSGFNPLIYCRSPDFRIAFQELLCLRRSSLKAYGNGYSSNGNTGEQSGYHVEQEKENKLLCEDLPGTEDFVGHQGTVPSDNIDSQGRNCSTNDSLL
Sequence of D(2) dopamine receptor (Homo sapiens) (P14416 whole entry, looked up): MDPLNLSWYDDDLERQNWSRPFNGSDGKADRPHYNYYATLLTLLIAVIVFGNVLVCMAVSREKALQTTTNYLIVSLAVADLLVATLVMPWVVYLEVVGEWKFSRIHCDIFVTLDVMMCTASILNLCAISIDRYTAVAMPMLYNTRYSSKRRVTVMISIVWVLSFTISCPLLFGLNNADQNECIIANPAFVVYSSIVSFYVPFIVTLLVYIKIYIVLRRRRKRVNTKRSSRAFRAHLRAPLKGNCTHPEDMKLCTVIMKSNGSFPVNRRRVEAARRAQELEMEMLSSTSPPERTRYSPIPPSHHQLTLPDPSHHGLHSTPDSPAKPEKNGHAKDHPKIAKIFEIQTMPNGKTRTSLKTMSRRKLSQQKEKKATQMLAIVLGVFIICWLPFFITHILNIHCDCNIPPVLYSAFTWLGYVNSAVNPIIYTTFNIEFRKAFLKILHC
Sequence of KiSS-1 receptor (Homo sapiens) (Q969F8 whole entry, looked up): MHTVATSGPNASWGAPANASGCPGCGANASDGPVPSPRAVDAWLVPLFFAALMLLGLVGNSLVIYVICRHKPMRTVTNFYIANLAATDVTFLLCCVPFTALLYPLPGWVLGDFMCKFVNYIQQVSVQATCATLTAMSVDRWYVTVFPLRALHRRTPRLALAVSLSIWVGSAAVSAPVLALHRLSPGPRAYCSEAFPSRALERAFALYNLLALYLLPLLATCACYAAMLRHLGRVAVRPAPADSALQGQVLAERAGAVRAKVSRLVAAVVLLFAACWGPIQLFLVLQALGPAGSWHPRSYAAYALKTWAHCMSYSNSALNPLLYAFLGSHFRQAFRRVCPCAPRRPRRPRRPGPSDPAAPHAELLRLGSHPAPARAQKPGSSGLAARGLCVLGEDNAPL
Sequence of Muscarinic acetylcholine receptor M1 (Homo sapiens) (P11229 whole entry, looked up): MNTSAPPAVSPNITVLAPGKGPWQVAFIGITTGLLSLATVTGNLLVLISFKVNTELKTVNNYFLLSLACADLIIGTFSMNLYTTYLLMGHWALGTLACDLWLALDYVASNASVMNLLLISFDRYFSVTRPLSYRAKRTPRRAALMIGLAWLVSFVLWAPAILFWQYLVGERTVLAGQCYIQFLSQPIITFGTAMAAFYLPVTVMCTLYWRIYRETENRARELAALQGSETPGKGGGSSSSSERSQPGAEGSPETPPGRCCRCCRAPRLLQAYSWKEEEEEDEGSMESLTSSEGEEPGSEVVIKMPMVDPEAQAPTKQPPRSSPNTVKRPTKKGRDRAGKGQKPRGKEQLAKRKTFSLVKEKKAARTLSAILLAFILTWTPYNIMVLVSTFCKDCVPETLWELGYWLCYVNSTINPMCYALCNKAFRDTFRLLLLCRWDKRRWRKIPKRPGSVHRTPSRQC

Turning to `C[N+]1(C)CCCCC1`, the Potency entry in [1], in assay [2], in assay [3], in assay [4], in assay [5] and in assay [6] was “inactive” throughout. Moreover, the Potency entry in assay [7], in assay [8], in [9], in assay [10], in assay [11] and in [12] was “inactive” in each case. Moreover, the Potency entry in [13], in assay [14], in assay [15], in assay [16], in [17] and in assay [18] was “inactive” throughout. Further, the Potency entry in [19] is “inactive”.
Regarding `Cc1cc(Cl)ccc1OC(C)C(=O)O` (configuration not stated), the Potency result in [1], in assay [2], in assay [3], in [4], in assay [5] and in [6] was “inactive” each time. Moreover, the Potency result in assay [7], in [8], in [9], in [10], in [11] and in assay [12] was “inactive” in each case. The Potency entry in assay [13], in assay [14], in assay [15], in assay [16], in assay [17] and in [18] was “inactive” throughout. Moreover, the Potency result in assay [19] and in [20] was “inactive” throughout.
On to `O=C(NC(=O)c1c(F)cccc1F)Nc1cc(Cl)c(OC(F)(F)C(F)C(F)(F)F)cc1Cl` (configuration not stated), for which the Potency entry in [1], in assay [2], in assay [3], in [4], in [5] and in [6] was “inactive” throughout. The Potency entry in assay [7], in assay [8], in assay [9], in assay [10], in assay [11] and in assay [12] was “inactive” each time. In addition, the Potency entry in assay [13], in [15], in assay [16], in assay [17], in assay [18] and in assay [19] was “inactive” each time. Also, in [14], the Potency was 9.42 µM (active).
Take `CC(C(=O)c1ccccc1)N(C)C` (configuration not stated): the Potency result in assay [1], in assay [2], in assay [3], in assay [4], in [5] and in assay [6] was “inactive” in each case. Also, the Potency result in [7], in assay [8], in assay [9], in assay [10], in assay [11] and in [12] was “inactive” in each case. Also, the Potency result in assay [13], in assay [14], in [15], in assay [16], in assay [17] and in assay [18] was “inactive” throughout. The Potency entry in [19] and in assay [20] was “inactive” throughout.
Regarding `CC[N+](=O)[O-]`, the Potency entry in assay [1], in assay [2], in [3], in assay [4], in [5] and in assay [6] was “inactive” each time. The Potency result in assay [7], in [8], in [9], in assay [10], in [11] and in assay [12] was “inactive” throughout. Moreover, the Potency entry in assay [13], in [14], in assay [15], in assay [16], in assay [17] and in assay [18] was “inactive” each time. Moreover, the Potency result in [19] and in assay [20] was “inactive” in each case.
Regarding `ClC(Cl)(Cl)c1ccccc1`, the Potency entry in assay [1], in assay [2], in [3], in [4], in assay [5] and in assay [6] was “inactive” in each case. In addition, the Potency result in assay [7], in assay [8], in assay [9], in assay [10], in assay [11] and in [12] was “inactive” in each case. Further, the Potency entry in [13], in assay [14], in assay [15], in assay [16], in assay [17] and in assay [18] was “inactive” in each case. The Potency entry in assay [19] is “inactive”.
Consider `CCNc1nc(Cl)nc(NC(C)(C)C#N)n1`, for which the Potency entry in assay [1], in assay [2], in assay [3], in assay [4], in assay [5] and in assay [6] was “inactive” throughout. Besides, the Potency entry in assay [7], in assay [8], in assay [9], in assay [10], in [11] and in [12] was “inactive” each time. Also, the Potency entry in [13], in assay [14], in assay [15], in assay [16], in assay [17] and in assay [18] was “inactive” in each case. Further, the Potency entry in [19] and in assay [20] was “inactive” in each case.
